Data taken from PubChem BioAssay (NCI).
This is part of a sample that, as a whole, favours compounds with a hit. Of some 83,000 tested, about 20% had one in any assay.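 Results are percent growth after 48 hours of single-concentration exposure. 100 means growth as in untreated cells, lower positive values show inhibition; negative values down to -100 show cell death.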 A number with no mark means an inactive call. Active and inactive are the calls of the source. Rule for the calls: active = growth percent below 10; inactive = the rest.

Each molecule was assayed on CAKI-1 renal (assay: NCI-60 one-dose screen, 48 h (100 = growth as untreated, 0 = no growth, -100 = all killed)). Conditions: 10 µM unless noted.

SMILES	growth
O=C(O)C(O)C(O)C1[O][Sb]([c]2ccc([N+](=O)[O-])cc2)[O]C1CO (stereo not given)	102%
Fc1c[c-]c(-c2ccccn2)c(F)c1.[CH3-].[Pt+2].c1ccc([PH+](c2ccccc2)c2ccccn2)cc1	-56.2% (active)
CCCCCCCCOC(=O)CCN1CC1	98.4%
O=C1N[C@@H]2[C@@H](O)[C@@H](O)[C@H](O)C[C@H]2c2cc3c(c(O)c21)OCO3	-7.77% (active)
O=P(Oc1ccc(Cl)cc1)(N1CC1)N1CC1	5.92% (active)
O=C1CC2(CC3(Cl)C(Cl)=C(Cl)C2(Cl)C3(Cl)Cl)C(=O)O1 (stereo not given)	97.9%
COc1ccc(/C=C/c2cc(OC)c(OC)c(OC)c2)cc1NC(=O)/C=C/c1ccc(F)cc1	33.9%
Nc1cc2nc3ccccc3nc2cc1N	101%
CN[C@@]1(c2ccccc2Cl)CCCC[C@@H]1NCC1CCCO1 (stereo not given in full)	93.9%
COc1cc2c(cc1OCCCn1c(-c3ccccn3)nc3ccccc31)N=C[C@@H]1CCCN1C2=O	-6.53% (active)
O=C(CC1(O)C(=O)Nc2ccc(Cl)cc21)c1ccc(C(=O)NCC2CCC3(CC2)OOC2(CCCCC2)OO3)cc1 (stereo not given)	-85.9% (active)
CNC12C3C4C1C1C2C3C41C(=O)N[C@H](C(=O)N(C)[C@H](C[C@@H](OC(C)=O)c1nc(C(=O)N[C@@H](Cc2ccccc2)C[C@H](C)C(=O)OC)cs1)C(C)C)C1CC1 (stereo not given in full)	87.9%
c1cc2c(c3c1CCNC3)OCO2	91.1%

What follows are molecules tested on A498 renal in the same assay as above. Conditions: 10 µM.

SMILES	growth
NC(=O)CNc1ccc([As]=[As]c2ccc(NCC(N)=O)cc2)cc1 (stereo not given)	58.1%
C/C(=C\c1ccn(-c2ccc(N)cc2)n1)[C@@H]1C[C@@H]2O[C@]2(C)CCC[C@H](C)[C@H](O)[C@@H](C)C(=O)C(C)(C)[C@@H](O)CC(=O)O1	-0.818% (active)
CC1(C)N=C(N)N=C(N)N1c1ccc(OCCCNC(=O)Nc2ccc(S(=O)(=O)F)cc2)c(Cl)c1	85.3%
c1ccc(COc2ccc3[nH]cc(CCN(Cc4ccccc4)Cc4ccccc4)c3c2)cc1	105%
O=[As](O)(O)c1ccccc1[As](=O)(O)O	102%
C1CCC([PH+](C2CCCCC2)C2CCCCC2[PH+](C2CCCCC2)C2CCCCC2)CC1.[Au].[CH-]1CCCCC1CC1CCCC[N-]1 (stereo not given)	-91.6% (active)
CCCC(=O)O[C@@H]1C[C@H]2C[C@@H](O[C@@H]3O[C@@H](C)[C@@H](O)[C@@H](O)[C@H]3OC)C[C@@H](C[C@@H](C)/C=C/C=C\C[C@@H]3O[C@@H](C[C@@H]3C)[C@@H](O)C[C@H]3C[C@@]1(O)C(=O)O3)O2	79.9%
CC[S][Hg][Cl]	115%
COc1cccc2c1c(C(=O)c1ccco1)cn2Cc1ccc(F)cc1	135%
CC(=O)c1ccc(C(=O)NCC2CCC3(CC2)OOC2(CCCCC2)OO3)cc1	89.2%
O=C(N/N=C/c1ccc(N(CCCl)CCCl)cc1)c1cccc2ccccc12	-9.28% (active)
O=C(CCCCCNC1=CC(=O)c2ccccc2C1=O)NCCC[Te]c1ccccc1	-57.7% (active)
N#CC1(c2ccccc2)CCN(Cc2ccccc2)CC1	64.8%
O=P1(NCCCl)OCCCN1CCCl (stereo not given)	108%
O=C(CC1(O)C(=O)Nc2ccc(Br)cc21)c1ccc(C(=O)NCC2CCC3(CC2)OOC2(CCCCC2)OO3)cc1 (stereo not given)	84.7%
Cc1ccc(Nc2nc3c(s2)C2=CC[C@@H]4[C@H](CC[C@]5(C)C(=O)CC[C@@H]45)[C@@]2(C)CC3)cc1	51.3%
C=C1C[C@](OC)([C@H](O)C(=O)N[C@@H](OC)[C@@H]2C[C@@H](O)C(C)(C)[C@@H](C[C@@H](COC)OC)O2)O[C@H](C)[C@@H]1C	-87.1% (active)
O=C1C2C(C(=O)[N]1[Hg][c]1cccs1)C1(Cl)C(Cl)=C(Cl)C2(Cl)C1(Cl)Cl (stereo not given)	124%
COc1ccc(/C=C\c2cc(OC)c(OC)c(OC)c2)cc1NC(=O)/C=C/c1ccc(OC)c(OC)c1	-1.67% (active)
O=C(O)c1c(Cl)n(Cc2ccc(O)cc2)c2ccc(O)cc12	107%
CC(=O)OCc1cc[c]([Hg][Cl])o1	123%
COC(=O)[C@@H](C)C[C@H](Cc1ccccc1)NC(=O)c1csc([C@@H](C[C@H](C(C)C)N(C)C(=O)[C@@H](NC(=O)CN(C)C)C2CC2)OC(C)=O)n1	0.468% (active)
